Laboratory results as given in PubChem BioAssay.
Inconclusive results are not listed. Unmarked numbers belong to inactive results. Calls of active or inactive are those of the source.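 Rule for the calls: active = viability at or below 27.92% in each of two runs, the all-compound median minus 4 SD; inconclusive = no clear call, values can overlap the other calls; inactive = the rest.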

Assay: viability of PTEN-null HCT116 cells – cell-based, HCT116 clonal line, CellTiter-Glo, pilot screen (AID 824);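 note: 0% = 20 µM Hyamine control and 100% = vehicle cell control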
Conditions: HCT116 PTEN-deleted viability, 60 h, at 10 µM, active compounds read low
In the case of `CCOc1ccc(N2CC(C(=O)Nc3ccccc3OC)CC2=O)cc1` (stereo unspecified), the viability is reported as 102%. `O=C(Cn1ncc2c1-c1ccccc1OC2)N1CCN(c2ccccn2)CC1` gave a viability of 92.7%. Molecule `CC1CN(c2c3c(nc4ncnn24)CCCC3)CC(C)O1` (stereo unspecified) has a viability of 90.8%. Molecule `CCOC(=O)C(CC)n1nc(C)n2c(cc3sccc32)c1=O` (stereo unspecified) has a viability of 95.2%. `CCOC(=O)CN(C(=O)c1ccccc1)c1ccccc1C` showed a viability of 94.2%. For `Cc1ccc(-n2ncc3c(N4CCCC(C)C4)ncnc32)c(C)c1` (stereo unspecified), the viability was 80.4%. `CCN1CCN(C(c2cccs2)C(C)NC(=O)c2ccccc2)CC1` (stereo unspecified) gave a viability of 105%. For `CC1=C(C(=O)Nc2ccc(F)cc2)C(c2cccc(C)c2)n2nc(CCCO)nc2N1` (stereo unspecified), the viability was 100%. `Cc1ccc(-c2noc(CN3C(C)CCCC3C)n2)cc1` (stereo unspecified) showed a viability of 95.9%. `CC1CCN(C(=O)CSc2nnc(Cc3cc(=O)[nH]c(=O)[nH]3)n2-c2ccc(Cl)cc2)CC1` gave a viability of 100%. Molecule `Cc1ccccc1-c1nc(CN2CCC(C(=O)N3CCC(C(N)=O)CC3)CC2)c(C)o1` has a viability of 99.2%. For `COc1ccc(C(=O)c2ccc(OC)c(N)c2)cc1N`, the viability was 17% (active). `O=C(CC1(O)C(=O)Nc2ccccc21)c1ccc2c(c1)OCO2` (stereo unspecified) gave a viability of 96.5%. Work on `CCOC(=O)c1[nH]c(C)c(C(=O)NC)c1C` yielded a viability of 90.8%. Molecule `CN(C1CCCCC1)S(=O)(=O)c1ccc(S(=O)(=O)N2CCN(CCC#N)CC2)cc1` has a viability of 91.5%. For `CC1CCCCC1NC(=O)Cn1ncc2ccccc21` (stereo unspecified), the viability was 95.7%.
